Each structure is given as a SMILES string. Results filed as inconclusive are left out. Where a call stands in place of a potency, no number is given. The source made the active and inactive calls. Calls come from the whole dose curve; as a rule, active = well fitted curve in the direction sought with a large enough effect; inconclusive = small, poorly fitted or top-dose-only effect, or another doubt; inactive = no such curve, though single readings can be large or run the other way.

A short description of the assay: Confirmation Concentration-Response Assay for Inhibitors of Tau Fibril Formation, Total Fluorescence Counterscreen for Fluorescence Polarization. The conditions noted are these: Alexa594-tau K18 total fluorescence counterscreen, interference, tau K18 with P301L mutation; series mostly up to 100 µM. From the text:
NIH Molecular Libraries Probe Production Network [MLPCN] NIH Chemical Genomics Center [NCGC] MLPCN Grant: X01 MH083262-01 Assay Provider: Carlo Ballatore, University of Pennsylvania NCGC Assay Overview: The microtubule-associated protein tau is an abundant protein in the axons of neurons that stabilizes microtubules. With its ability to modulate microtubule dynamics, tau contributes directly or indirectly, to key structural and regulatory cellular functions. Particularly important is the influence tau exerts on axonal transport, which allows signaling molecules, trophic factors and other essential cellular constituents to travel along the axons. Under pathological conditions, tau becomes sequestered into insoluble aggregates called neurofibrillary tangles. This phenomenon is believed to have pathological consequences by promoting axonal transport deficits that ultimately lead to synaptic dysfunction and neuronal loss. To identify inhibitors of tau aggregation, a heparin-induced tau fibril formation assay was used that employed a recombinantly expressed fragment of tau, K18 (Q242-E372), bearing a P301L mutation (Gustke et al. 1994; Hong et al. 1998). […] Total fluorescence (555 nm excitation and 632 nm emission) was measured to identify fluorescent or absorbent compounds at this wavelength. Such compounds may be artifacts that interfere with the Alexa 594 Tau fluorescence polarization assay. Gustke, N., B. Trinczek, et al. (1994). "Domains of tau protein and interactions with microtubules." Biochemistry 33(32): 9511-22. Hong, M., V. Zhukareva, et al. (1998). "Mutation-specific functional impairments in distinct tau isoforms of hereditary FTDP-17." Science 282(5395): 1914-7. Li, W. and V. M. Lee (2006). "Characterization of two VQIXXK motifs for tau fibrillization in vitro." Biochemistry 45(51): 15692-701. von Bergen, M., S. Barghorn, et al. (2001). "Mutations of tau protein in frontotemporal dementia promote aggregation of paired helical filaments by enhancing local beta-structure." J Biol Chem 276(51): 48165-74.
For screening, 2 uL/well human K18 P301L (15 uM unlabeled and 0.24 uM Alexa 594-labeled tau final concentrations) in reagent buffer (100 mM sodium acetate pH 7) was dispensed into black solid 1536-well plates (Grenier) using a solenoid-based dispenser. Following transfer of 23 nL compound or DMSO vehicle by a pin tool, 2 uL/well heparin (20 uM final concentration) in reagent buffer was added and the plate centrifuged 15 s at 1000 RPM. Plates were incubated 6 hr at 37 C and then 1 uL/well ThT (30 uM final concentration) was added. After a 1 hr ambient incubation, the plates were read by an Envision (Perkin Elmer) to monitor Alexa 594 FP (555 nm excitation and 632 nm emission). Keywords: NIH Roadmap, MLPCN, MLI, MLSMR, NCGC, qHTS, tau, tauopathies, Alzheimer's disease, fibril, neurodegeneration, aggregation
(In general: The purpose of a counterscreen is to sort out artefacts and off-target activity.)
`COc1ccc(NC(=O)C2CCN(S(=O)(=O)c3c(C)noc3/C=C/c3cccs3)CC2)cc1Cl`: the Potency entry is “inactive”.

As for `CCOC(=O)c1c(N)sc2c1CN(C)CC2`, the Potency entry is “inactive”.

Regarding `CCOC(=O)c1nn(-c2ccccc2)c(=O)c2c(N)scc12`, the Potency result is “inactive”.

As for `CN(c1ccccc1)S(=O)(=O)c1nnc(NC(=O)C2CCCCC2)s1`, the Potency result was “inactive”.

Take `Cc1cccc(NC(=O)c2c(NC(=O)c3ccccc3)sc3c2CCCC3)c1`: the Potency entry is “inactive”.

`COc1ccc(OC)c(NC(=O)c2c(NCc3cccs3)sc3c2CCCC3)c1`: the Potency entry was “inactive”.

For `Nc1c(-c2ccncc2)cc[nH]c1=O`, the Potency result was “inactive”.

For the compound `COc1ccc(-n2nc(C(=O)O)c3csc(N)c3c2=O)cc1`, the Potency result was “inactive”.

In the case of `COc1ccc2c(c1)c(CC(=O)N1CCOCC1)c(C)n2C(=O)c1ccc(Cl)cc1`, the Potency result is “inactive”.

Take `COC(=O)C1CCc2sc(N)c(C(=O)OCc3ccccc3)c21` (stereo not given): the Potency result was “inactive”.

On to `N#Cc1cccc(NC(=O)c2ccc3c(c2)N(Cc2cccc(Cl)c2)C(=O)c2ccccc2S3(=O)=O)c1`, for which the Potency result was “inactive”.

For the compound `O=C(Cc1ccccc1)Nc1sc2c(c1C(=O)Nc1ccc(Br)cc1)CCCC2`, the Potency entry was “inactive”.

As for `Cc1ccc(NC(=O)c2c(NC(=O)Cc3ccccc3)sc3c2CCCC3)cc1`, the Potency entry was “inactive”.

In the case of `CCN(c1ccccc1)S(=O)(=O)c1nnc(NC(=O)C(C)(C)C)s1`, the Potency entry is “inactive”.

On to `O=C(NCCCO)Nc1ccc2nc(-c3ccco3)c(-c3ccco3)nc2c1`, for which the Potency was 3.16 µM [quencher] (active).

`Nc1scc2c(CO)nn(-c3ccccc3)c(=O)c12`: the Potency result was “inactive”.

For `CC(C)c1ccc(NS(=O)(=O)c2ccc3[nH]cc(C(=O)NCCc4ccccc4)c(=O)c3c2)cc1`, the Potency entry is “inactive”.

`O=C(Cn1c(=O)c(CNc2ccccc2)cc2cc3c(cc21)OCCO3)Nc1ccccc1Cl`: the Potency result was “inactive”.

In the case of `NC[C@@H](O)c1ccc(O)c(O)c1`, the Potency entry is “inactive”.

Regarding `COc1cc(/C=N/N=C2/NC(=O)C(CC(=O)O)S2)ccc1OCc1ccc(Cl)cc1` (stereo not given), the Potency result was “inactive”.

On to `Nc1nn(-c2ccccc2)c(=O)c2c(N)scc12`, for which the Potency result is “inactive”.

As for `Cn1cc(Cl)c(C(=O)Nc2cccc(Cl)c2Cl)n1`, the Potency result was “inactive”.

For `CCOC(=O)c1nn(-c2ccc(OC)cc2)c(=O)c2c(N)scc12`, the Potency result is “inactive”.

For the compound `CN(C(=S)Nc1cccnc1)c1ccc(O)cc1`, the Potency entry is “inactive”.

For `O=C(Cc1ccccc1)Nc1sc2c(c1C(=O)Nc1ccc(Cl)cc1)CCCC2`, the Potency result was “inactive”.

Regarding `Cc1sc(N)c2c(=O)n(-c3ccccc3)ncc12`, the Potency result was “inactive”.

On to `COc1ccc2[nH]c(=O)c(CNc3cccc(C)c3)cc2c1`, for which the Potency result is “inactive”.

Turning to `COc1ccc(NC(=O)c2c(NC(=O)Cc3ccccc3)sc3c2CCCC3)cc1`, the Potency entry was “inactive”.

`COc1ccc(NC(=O)Cn2cc(S(=O)(=O)N3CCN(c4ccccc4F)CC3)c3ccccc3c2=O)cc1Cl`: the Potency entry is “inactive”.

In the case of `Nc1scc2c(C(=O)N3CCOCC3)nn(-c3ccccc3)c(=O)c12`, the Potency result is “inactive”.

In the case of `COC(=O)c1ccccc1NC(=O)CSc1nc2sc3c(c2c(=O)[nH]1)CCCC3`, the Potency result was “inactive”.

On to `Cc1cc2c(NC(=O)Nc3ccccc3)cccc2nn1`, for which the Potency entry is “inactive”.

For `CN(C)C(=O)c1ccc(-c2cc[nH]c(=O)c2N)cc1`, the Potency result is “inactive”.

In the case of `O=C(Nc1nc2ccc(S(=O)(=O)N3CCCC3)cc2s1)c1ccc(F)cc1`, the Potency entry was “inactive”.

As to `Nc1c(-c2ccccc2)cc[nH]c1=O`, the Potency entry is “inactive”.

In the case of `COc1ccc(CNC(=O)Cn2nc(C)n3cccc3c2=O)cc1`, the Potency result was “inactive”.

In the case of `COC(=O)C1CCc2sc(NC(=O)Cc3ccccc3)c(C(=O)Nc3ccc(Cl)cc3)c21` (stereo not given), the Potency entry was “inactive”.

Turning to `CC1CCc2c(sc(NC(=O)Cc3ccccc3)c2C(=O)Nc2ccc(Cl)cc2)C1` (stereo not given), the Potency result was “inactive”.

`O=C(O)CN1C(=O)/C(=C/c2ccc(-c3cccc(Cl)c3)o2)SC1=S`: the Potency result was “inactive”.

Regarding `CCOC(=O)c1nn(-c2ccc(OC)cc2)c(=O)c2c(NC(=O)Cc3ccccc3)scc12`, the Potency entry was “inactive”.

Values taken from PubChem BioAssay AID1694 (National Center for Advancing Translational Sciences (NCATS), 2009).
